This passage reports inhibition (viability loss, TRAIL sensitization) results from PubChem BioAssay AID624354 (Sanford-Burnham Center for Chemical Genomics, 2012).

Out of some 360,000 compounds screened, about 3,800 (1.1%) were called active.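 Rule for the calls: active = compounds causing at least 50% loss of cell viability in the single-dose screen, relative to plate controls; inactive = the rest.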 Many of the other results were omitted from the sample, so actives are more common in it than they were.

This assay in a line: viability loss with TRAIL in NB7+C8 cells, primary screen, TRAIL sensitizer project, cell-based, ATPlite luminescence (AID 624354). As to conditions: at 10 µM, stronger effect = higher value.
Take `COc1cc2nnn(-c3ccncc3)c2cc1OC`: the inhibition (viability loss, TRAIL sensitization) was -16.3% (inactive).

As for `CCOC(=O)C1CCN(C(=O)C2CCN(S(=O)(=O)CC)CC2)CC1`, the inhibition (viability loss, TRAIL sensitization) is -7.6% (inactive).

`O=C(Nc1nc2ccc([N+](=O)[O-])cc2s1)c1ccncc1`: the inhibition (viability loss, TRAIL sensitization) is 53.2% (active).

As to `CC(=O)Nc1ccc2nc(NC(=O)CS(=O)(=O)c3ccc(F)cc3)sc2c1`, the inhibition (viability loss, TRAIL sensitization) was -11.1% (inactive). In the case of `O=c1ccn([C@@H]2O[C@H](CNS(=O)(=O)c3cc4ccccc4s3)[C@@H](O)[C@H]2O)c(=O)[nH]1`, the inhibition (viability loss, TRAIL sensitization) was 5.61% (inactive).

Regarding `CC(C)Cn1c(N)c(C(=O)COC(=O)CN2C(=O)C3CC=CCC3C2=O)c(=O)n(C)c1=O` (configuration not stated), the inhibition (viability loss, TRAIL sensitization) is 13.4% (inactive). Take `COc1ccc(-n2nnnc2SCC(=O)c2ccc(OC)c(OC)c2)cc1`: the inhibition (viability loss, TRAIL sensitization) is -16.3% (inactive).

Take `COC(=O)Cc1ccc(OC2(C)CCN(Cc3ccc4c(c3)OCCO4)C2)cc1` (configuration not stated): the inhibition (viability loss, TRAIL sensitization) was -7.8% (inactive).

As to `CC1(C)CC(=O)C=C(NC2CC(C)(C)NC(C)(C)C2)C1`, the inhibition (viability loss, TRAIL sensitization) was -7.42% (inactive).

As for `CCN(CC)CCNC(=O)C1c2ccccc2C(=O)N(C)C1c1cn(C)c2ccccc12` (configuration not stated), the inhibition (viability loss, TRAIL sensitization) is 14.1% (inactive).

Take `O=C(/C=C/c1ccc([N+](=O)[O-])o1)NNC(=O)c1ccc(F)cc1`: the inhibition (viability loss, TRAIL sensitization) is 32.1% (inactive).

In the case of `COCc1cc(=O)oc2cc(NS(=O)(=O)c3ccc(C)cc3)ccc12`, the inhibition (viability loss, TRAIL sensitization) was 2.58% (inactive). For the compound `CN1C(=O)c2ccccc2C(C(=O)NCCCN2CCCC2)C1c1c[nH]c2ccccc12` (configuration not stated), the inhibition (viability loss, TRAIL sensitization) is 61.6% (active). For the compound `COc1ccc(/C=N/Nc2ccccc2C(=O)O)cc1`, the inhibition (viability loss, TRAIL sensitization) is 55.9% (active). For `CC1(C(=O)NS(=O)(=O)c2ccccc2)CCN1C(=O)Cc1ccc(-c2ccccc2)cc1` (configuration not stated) the value was 4.55% (inactive); for `Nc1nc2ncccn2c1-c1ccccc1`, -21.7% (inactive); for `CN(Cc1cccs1)C(=O)CN1C(=O)c2ccccc2S1(=O)=O`, -16.6% (inactive). The result for `O=C(Nc1nnc(-c2ccc(F)cc2)s1)c1c(F)cccc1Cl` reads 1.33% (inactive); that for `O=C(CN1C(=O)c2ccccc2S1(=O)=O)N1CCc2ccccc21`, 61.8% (active); that for `CC1(C(=O)NS(=O)(=O)C2CC2)CCCN(C(=O)CSc2ccccc2)C1` (configuration not stated), -10.3% (inactive). `COc1cc(NC(=O)Nc2ccc(C)cc2)cc([N+](=O)[O-])c1`: the inhibition (viability loss, TRAIL sensitization) is 3.5% (inactive).

`Cc1ccc(N/C=C/C(=O)c2ccccc2)cc1C`: the inhibition (viability loss, TRAIL sensitization) was 78.5% (active). For `Cc1ccc(CNC(=O)Cn2cnc3c(NCc4ccccc4)ncnc32)o1` the value was 20.3% (inactive); for `CNC(=O)n1ccc(C(=O)N2CCCCC2)n1`, -8.01% (inactive); for `CCN(CC)S(=O)(=O)c1ccc(N2CCOCC2)c(NC(=O)C2CSC3(C)CCC(=O)N23)c1` (configuration not stated), -1.07% (inactive). The result for `COc1cccc(C(=O)Nc2ccc3nc4n(c(=O)c3c2)CCCCC4)c1` reads 23.6% (inactive); that for `Cc1nc2cc(NC(=O)Nc3cccc(F)c3)ccc2n1C`, 63.6% (active); that for `Cc1ccc(C(=O)COC(=O)CCN2C(=O)C3C4CCC(C4)C3C2=O)cc1C` (configuration not stated), -8.78% (inactive). Regarding `CCCCN1Cc2c(nc3cc(-c4ccccc4)[nH]n3c2=O)C1=O`, the inhibition (viability loss, TRAIL sensitization) is -2.49% (inactive). Consider `CC(C(=O)Nc1ccccc1-c1ccccc1)N1CCOCC1` (configuration not stated), for which the inhibition (viability loss, TRAIL sensitization) is -42% (inactive).

Consider `COc1ccc(C=C(C#N)C#N)c(CSc2ccccn2)c1`, for which the inhibition (viability loss, TRAIL sensitization) was 1.8% (inactive). With `Cc1occc1C(=O)N/N=C/c1ccc(-c2cccc([N+](=O)[O-])c2)o1`, the inhibition (viability loss, TRAIL sensitization) is -8.06% (inactive).

Turning to `COc1ccc([C@H]2CC(=O)C[C@@H](CCn3cc(CC4CCCC4)nn3)O2)cc1`, the inhibition (viability loss, TRAIL sensitization) is 6.31% (inactive). In the case of `O=C(O)c1cc(S(=O)(=O)N(Cc2ccccc2)c2ccccc2)ccc1Cl`, the inhibition (viability loss, TRAIL sensitization) was -9.38% (inactive).

On to `O=S(=O)(Cc1ccccc1)c1nc2ccccc2n1Cc1ccccn1`, for which the inhibition (viability loss, TRAIL sensitization) is -8.41% (inactive).

With `O=c1oc2ccccc2cc1-c1cn(-c2ccccc2)c(=S)[nH]1`, the inhibition (viability loss, TRAIL sensitization) was 82.7% (active).

Take `COc1ccc2oc(N)nc2c1`: the inhibition (viability loss, TRAIL sensitization) was 4.55% (inactive).

As to `COc1cc(NC(=O)c2ccccc2)c(OC)cc1NC(=O)Cc1ccccc1`, the inhibition (viability loss, TRAIL sensitization) was -3.72% (inactive).

Consider `Cc1ccc(/C=N/NC(=O)C2=NNC(c3ccccc3)(c3ccccc3)C2)c(O)c1`, for which the inhibition (viability loss, TRAIL sensitization) was 20.2% (inactive). For `Cc1ccc(CS(=O)(=O)c2ncc(Cl)c(C(=O)Nc3nnc(C)s3)n2)cc1` the value was 96.7% (active).

On to `COc1nnc(-c2ccc(C)c(S(=O)(=O)N(C)C)c2)c2ccccc12`, for which the inhibition (viability loss, TRAIL sensitization) is -6.56% (inactive).

As to `O=C(CCNC(=O)c1ccc(Br)cc1)Nc1cccc(S(=O)(=O)N2CCCCC2)c1`, the inhibition (viability loss, TRAIL sensitization) was 5.98% (inactive). For `CCC1(C)Cc2c(sc3nnn(CC(=O)Nc4ccc(Cl)cc4)c(=O)c23)CO1` (configuration not stated) the value was -1.52% (inactive). The result for `COc1ccc(NC(=O)/C(Cl)=C(/Cl)S(=O)Cc2ccc(C)cc2)cn1` (configuration not stated) reads 95.5% (active).

As to `Cc1ccc(NC(=O)CCCNC(=O)c2ccc(Cl)cc2)cc1S(=O)(=O)N1CCOCC1`, the inhibition (viability loss, TRAIL sensitization) was 3.06% (inactive). As for `Cc1cc(C)cc(NC(=O)CSc2ccccc2)c1`, the inhibition (viability loss, TRAIL sensitization) was -3.71% (inactive). In the case of `O=C(c1cc2ccccc2o1)N1CCN(c2cccc(C(F)(F)F)c2)CC1`, the inhibition (viability loss, TRAIL sensitization) was -2.4% (inactive). For `CC(C)CCNC(=O)c1ccc2c(Cl)c3c(nc2c1)CCC3`, the inhibition (viability loss, TRAIL sensitization) was 63.8% (active). Consider `Cc1cccc(N(Cc2ccccc2)C(=O)c2cc(S(=O)(=O)N3CCOCC3)ccc2F)c1`, for which the inhibition (viability loss, TRAIL sensitization) is 19.9% (inactive). For the compound `CC(C)(C)OC(=O)C[C@@H]1C/C=C\C[C@@H](CC(=O)N[C@H](CO)Cc2ccccc2)C(=O)NC[C@@H](c2ccccc2)OC1=O`, the inhibition (viability loss, TRAIL sensitization) was 3.83% (inactive).

In the case of `COc1ccc(CC(N)c2csc(NC(=O)Nc3ccc(C(C)C)cc3)n2)cc1` (configuration not stated), the inhibition (viability loss, TRAIL sensitization) is 92.1% (active). The result for `Cc1ccnc(NC(=O)c2ccoc2C)c1` reads 11.1% (inactive); that for `CNc1cncc(-c2cccc(C(=O)N3CCOCC3)c2)n1`, -18.4% (inactive).

`Cc1ccc2sc(NNC(=O)c3ccc4c(c3)OCCO4)nc2c1C`: the inhibition (viability loss, TRAIL sensitization) is -37.1% (inactive). Take `N#CCCN(C(=S)Nc1ccc(Cl)c(Cl)c1)C1CCCCC1`: the inhibition (viability loss, TRAIL sensitization) is -41.1% (inactive).

On to `COc1cc(/C=N/N=C(\N)c2nonc2N)cc(OC)c1OC`, for which the inhibition (viability loss, TRAIL sensitization) is 36.5% (inactive).

Turning to `CC(=O)Nc1ccc(C(=O)NNC(=O)CCCCC(=O)NNC(=O)c2ccc(NC(C)=O)cc2)cc1`, the inhibition (viability loss, TRAIL sensitization) was -1.99% (inactive). Turning to `COC(=O)c1ccc(OC(=O)c2cnccn2)cc1`, the inhibition (viability loss, TRAIL sensitization) was 6.75% (inactive).

Regarding `C=CCn1cc(Cl)cc(C(=O)Nc2ccccc2)c1=O`, the inhibition (viability loss, TRAIL sensitization) is 6.15% (inactive). Take `O=C(CNC(=O)C(c1ccccc1)c1ccccc1)N/N=C\c1ccc2c(c1)OCO2`: the inhibition (viability loss, TRAIL sensitization) was 9.36% (inactive). For `CC1CN(C(=O)CCC(=O)NCCCN2CCC(Cc3ccccc3)CC2)c2cc(Cl)ccc2O1` (configuration not stated), the inhibition (viability loss, TRAIL sensitization) was 40.8% (inactive).

As to `CCc1nc2ccc(C(=O)N3CCN(c4cccc(Cl)c4)CC3)cc2nc1CC`, the inhibition (viability loss, TRAIL sensitization) is 1.3% (inactive). For the compound `CS(=O)(=O)N(Cc1ccc(Cl)cc1)c1ccc(C(=O)NCCSCc2ccco2)cc1`, the inhibition (viability loss, TRAIL sensitization) is -4.92% (inactive). For the compound `CS(=O)(=O)N(CC(=O)N1CCN(c2ccc(F)cc2)CC1)C1CCCCC1`, the inhibition (viability loss, TRAIL sensitization) is -11.1% (inactive). On to `COc1ccc(CCc2nnc(CCC(=O)NCc3cnn(-c4ccccc4C)c3)o2)cc1`, for which the inhibition (viability loss, TRAIL sensitization) was 2.59% (inactive). Regarding `O=C(NC1CCCCC1)C(c1cc2ccccc2o1)n1c(=O)c(-c2ccco2)nc2ccccc21` (configuration not stated), the inhibition (viability loss, TRAIL sensitization) is 1.96% (inactive).

As to `COc1ccc(C(=O)NC(C)Cn2nc(C)cc2C)cc1OC1CCN(C(C)=O)CC1` (configuration not stated), the inhibition (viability loss, TRAIL sensitization) was 8.29% (inactive). On to `CC1(C(=O)O)CCC(C(=O)Nc2ccc(Cl)c(Cl)c2)C1(C)C` (configuration not stated), for which the inhibition (viability loss, TRAIL sensitization) was -2.64% (inactive). `Cc1ccc(CN2CC(N3CCC(Cc4ccccc4)CC3)CS2(=O)=O)cc1` (configuration not stated): the inhibition (viability loss, TRAIL sensitization) is -13.4% (inactive). As for `Cc1cccc2c1-c1sc(C(=O)NCCCN3CCc4ccccc4C3)cc1CO2`, the inhibition (viability loss, TRAIL sensitization) is 11.6% (inactive). As to `COc1ccc(C(C)(O)c2nc(-c3cc(F)cc(F)c3)cs2)cc1` (configuration not stated), the inhibition (viability loss, TRAIL sensitization) is 21% (inactive). `Cc1ccc(NC(=O)CSCC(=O)N2CCOCC2)cc1`: the inhibition (viability loss, TRAIL sensitization) is -10.5% (inactive). As to `Cc1ccc(C(=O)Nc2ccn(C)n2)cc1`, the inhibition (viability loss, TRAIL sensitization) is 14.4% (inactive). The result for `Cc1ccc(NC(=O)CCOc2ccccc2)cc1S(=O)(=O)Nc1ccccc1Cl` reads 5.58% (inactive); that for `COc1ccc(C(=O)OCC(=O)c2ccc(C)c(S(=O)(=O)N3CCOCC3)c2)cc1OC`, 18.4% (inactive). Take `CCc1ccc(-c2cc3c(=O)n(CC(=O)NCCCN4CCN(Cc5ccccc5)CC4)nc(C)n3n2)cc1`: the inhibition (viability loss, TRAIL sensitization) was 57.1% (active).

Regarding `CCOC(=O)c1[nH]c(C)c(C(=O)OCC(=O)N2c3ccccc3CC2C)c1C` (configuration not stated), the inhibition (viability loss, TRAIL sensitization) is 6.75% (inactive). Consider `Cc1cccc(NC(=O)/C=C/c2ccc3c(c2)OCO3)n1`, for which the inhibition (viability loss, TRAIL sensitization) was 79.8% (active). The result for `COc1cc(C(=O)N(C)Cc2cccc(OC)c2OC)ccc1OCC(=O)Nc1cccc(C(F)(F)F)c1` reads 28.6% (inactive); that for `CN1CCN(c2ccc(NC(=O)c3ccc4c(c3)OCCO4)cc2Cl)CC1`, 42.3% (inactive).

With `O=C(NNC(=O)c1ccccc1O)c1ccccc1O`, the inhibition (viability loss, TRAIL sensitization) is 59.8% (active). The result for `COc1ccccc1N1CCN(S(=O)(=O)c2ccc3c(c2)NC(=O)CS3)CC1` reads 8.43% (inactive); that for `Cc1nn(CC(=O)NCCc2ccccc2)c(=O)c2cc3occc3n12`, -1.06% (inactive); that for `COc1ccc(OC)c(NC(=O)c2ccc3c(c2)C(=O)N(c2ccc(OC(C)=O)cc2)C3=O)c1`, -0.949% (inactive). `O=C1COc2c1ccc(O)c2O`: the inhibition (viability loss, TRAIL sensitization) was -11.8% (inactive). `C=CCOc1ccc(/C=C2\SC(=S)N(CCC(=O)O)C2=O)cc1`: the inhibition (viability loss, TRAIL sensitization) is 56.9% (active).

For `CCOc1ccc(/C=N\NC(=O)c2c(C)nc3cc(C)ccn23)cc1`, the inhibition (viability loss, TRAIL sensitization) is 7.46% (inactive). In the case of `Cn1cc([N+](=O)[O-])c(C(=O)Nc2ccc3c(c2)OCCO3)n1`, the inhibition (viability loss, TRAIL sensitization) was 23.6% (inactive).

Turning to `O=C(Nc1ccc(OC(F)(F)F)cc1)c1ccc2c(c1)no[n+]2[O-]`, the inhibition (viability loss, TRAIL sensitization) is 86.8% (active).

For the compound `O=C(O)c1ccc(N/N=C/c2ccc3ncccc3c2)cc1`, the inhibition (viability loss, TRAIL sensitization) is 18.4% (inactive). For `CN(C)CCCN(C(=O)c1ccc(S(=O)(=O)N2CCCc3ccccc32)cc1)c1nc2ccc(F)cc2s1`, the inhibition (viability loss, TRAIL sensitization) was 49.7% (active). As to `Cc1c(Nc2nc3ccccc3nc2NS(=O)(=O)c2cccs2)c(=O)n(-c2ccccc2)n1C`, the inhibition (viability loss, TRAIL sensitization) is -7.01% (inactive).
